Test results from PubChem BioAssay (EPA / NIEHS).
The source made the active and inactive calls. How the source made its calls: active means hit-call score of the fitted dose curve at least 0.9, where 1 is the maximum; inactive means score below 0.9.

test: CCTE_Harrill_HTTr_Viability_MCF7: CCTE's 6-hour Cell Viability Assessment for the High-Throughput Transcriptomics (HTTr) Platform, in MCF-7 cells cultured in DMEM + 10% fetal bovine serum, Harrill Lab (AID 2284010)
In short: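 MCF-7 cells in DMEM + 10% FBS, 384-well, exposed 6 h to an eight-point dilution series. Membrane integrity scored by high-content imaging of propidium iodide exclusion; bidirectional fit versus DMSO.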

Row | Compound | outcome
1 | OCCCC1CCCCC1 | inactive
2 | O=C1OCCN1N=Cc1ccc([N+](=O)[O-])o1 | inactive
3 | C[C@@H]1CN(c2c(F)c(N)c3c(=O)c(C(=O)O)cn(C4CC4)c3c2F)C[C@H](C)N1 | inactive

test: CCTE_Harrill_HTTr_Apoptosis_MCF7: CCTE's 6-hour Apoptosis Assessment for the High-Throughput Transcriptomics (HTTr) Platform, in MCF-7 cells cultured in DMEM + 10% fetal bovine serum, Harrill Lab (AID 2284011)
In short: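 MCF-7 cells in DMEM + 10% fetal bovine serum were exposed to chemicals for 6 hours over an eight-point dilution series. Caspase-3/7 activation was imaged by high content imaging with CellEvent Caspase 3/7 Green; bidirectional fitting used DMSO as baseline.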

Row | Compound | outcome
4 | OCCCC1CCCCC1 | inactive
5 | O=C1OCCN1N=Cc1ccc([N+](=O)[O-])o1 | inactive
6 | C[C@@H]1CN(c2c(F)c(N)c3c(=O)c(C(=O)O)cn(C4CC4)c3c2F)C[C@H](C)N1 | inactive
